The text below walks through data of PubChem BioAssay (NCATS).

Records with an inconclusive call do not appear. Active and inactive are the calls of the source. Unless noted, calls follow the shape of the dose curve; as a rule, active = well fitted curve in the direction sought with a large enough effect; inconclusive = small, poorly fitted or top-dose-only effect, or another doubt; inactive = no such curve, though single readings can be large; an effect the other way counts as inactive or inconclusive.

The target of assay [1] is Arylsulfatase A (Homo sapiens) (UniProt P15289). Briefly: qHTS screen for enhancers of Arylsulfatase A (ASA1): LOPAC Validation Assay (AID 720538). In outline: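 Enhancer assay in patient-derived MLD fibroblasts carrying ASA-I179S: 48 h compound exposure at 37 C, then 14 h room-temperature pNCS turnover (0.5 mM final) in lysis buffer. Read by fluorescence at 525/598 nm after NaOH stop.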
Chain of Arylsulfatase A (Homo sapiens) (P15289 whole entry, looked up): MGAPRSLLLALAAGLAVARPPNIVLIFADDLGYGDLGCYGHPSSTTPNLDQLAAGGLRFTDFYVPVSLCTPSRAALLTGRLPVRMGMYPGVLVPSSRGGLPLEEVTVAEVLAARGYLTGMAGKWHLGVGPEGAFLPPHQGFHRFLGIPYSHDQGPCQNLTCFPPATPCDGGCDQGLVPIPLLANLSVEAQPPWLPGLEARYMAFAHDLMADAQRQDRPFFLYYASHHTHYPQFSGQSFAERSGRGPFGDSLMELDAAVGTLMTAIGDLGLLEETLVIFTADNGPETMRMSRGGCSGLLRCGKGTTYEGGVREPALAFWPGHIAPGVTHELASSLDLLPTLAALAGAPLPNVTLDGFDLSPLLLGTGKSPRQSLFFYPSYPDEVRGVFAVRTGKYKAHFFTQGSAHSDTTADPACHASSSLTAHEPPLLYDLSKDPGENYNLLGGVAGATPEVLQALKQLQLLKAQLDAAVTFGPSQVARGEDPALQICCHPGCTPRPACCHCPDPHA

Assay [2] in a line: qHTS for compounds that reverse cellular toxicity of Amyloid beta (A-beta) peptide in yeast: LOPAC Validation Assay (AID 720559).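 Also: plate controls were DMSO for no effect and equimolar ferric chloride plus clioquinol rescue for full effect.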 In outline:
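Rescue of A-beta toxicity was scored as yeast growth by 600 nm absorbance after 48 hr at 30 C with compound. Normalization used DMSO (negative) and equimolar ferric chloride plus clioquinol (positive).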
On the technique in general: qHTS replaces the single test concentration by a dilution series.

Assay [3] is described as follows: qHTS for Activators of Parkin Expression: LOPAC Validation Assay (FLuc Reporter) (AID 720573;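 also: 0% = DMSO and 100% = positive control compounds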). In a few lines:
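FLuc signal from Parkin-promoter coincidence reporter neuronal cells, normalized to DMSO and positive control (100%). Cells (1,500/well) pre-incubated 24 h, then exposed to LOPAC compounds in 7-point dose response for 24 h at 37 C, 5% CO2.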

The target of assay [4] is T1, Hexokinase-4 (Homo sapiens) + Glucokinase regulatory protein (Homo sapiens) (UniProt P35557+Q14397). Briefly: qHTS assay for inhibitors of recombinant human GCK-GKRP interaction: Diaphorase-coupled assay (AID 743205). In outline: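 A kinetic fluorescence read (Ex 525/Em 590 nm, every minute for 30 minutes) tracked resorufin from a G6PDH-diaphorase coupled GCK reaction. It contained 10 nM GST-GCK, 10 nM FLAG-GKRP, 5 mM glucose, 0.4 mM ATP in Hepes pH 7.6. Normalized to with/without-enzyme DMSO controls.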
T1 sequence (P35557 whole entry, looked up): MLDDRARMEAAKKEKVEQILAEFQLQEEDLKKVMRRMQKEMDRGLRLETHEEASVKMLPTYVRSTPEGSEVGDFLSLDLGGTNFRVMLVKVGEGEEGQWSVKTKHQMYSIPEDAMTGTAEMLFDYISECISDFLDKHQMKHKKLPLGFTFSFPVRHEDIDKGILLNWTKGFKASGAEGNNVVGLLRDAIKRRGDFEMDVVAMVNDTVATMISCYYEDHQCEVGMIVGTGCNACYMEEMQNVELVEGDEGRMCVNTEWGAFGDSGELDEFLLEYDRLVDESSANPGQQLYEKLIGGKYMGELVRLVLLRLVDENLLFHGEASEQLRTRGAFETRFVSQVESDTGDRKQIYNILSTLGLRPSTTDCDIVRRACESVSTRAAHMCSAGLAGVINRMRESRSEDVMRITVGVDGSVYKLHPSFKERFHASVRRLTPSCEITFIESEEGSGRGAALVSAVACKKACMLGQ
T1 sequence (Q14397 whole entry, looked up): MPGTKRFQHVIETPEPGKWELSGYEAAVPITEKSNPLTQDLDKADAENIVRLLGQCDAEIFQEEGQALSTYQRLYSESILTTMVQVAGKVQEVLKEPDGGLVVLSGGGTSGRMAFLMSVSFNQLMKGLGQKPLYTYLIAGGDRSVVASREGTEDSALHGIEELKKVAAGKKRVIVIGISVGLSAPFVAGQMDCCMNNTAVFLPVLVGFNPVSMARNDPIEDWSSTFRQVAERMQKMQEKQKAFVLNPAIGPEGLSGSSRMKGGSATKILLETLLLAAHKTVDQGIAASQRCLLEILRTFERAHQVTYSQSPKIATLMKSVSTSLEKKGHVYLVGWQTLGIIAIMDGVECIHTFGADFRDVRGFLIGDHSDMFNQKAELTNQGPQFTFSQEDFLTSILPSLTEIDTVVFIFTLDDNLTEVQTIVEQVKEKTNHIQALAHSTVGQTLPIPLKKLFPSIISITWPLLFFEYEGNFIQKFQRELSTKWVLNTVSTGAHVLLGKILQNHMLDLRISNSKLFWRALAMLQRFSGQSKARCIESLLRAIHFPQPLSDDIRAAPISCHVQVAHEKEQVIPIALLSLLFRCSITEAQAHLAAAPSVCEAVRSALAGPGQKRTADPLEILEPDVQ

Assay [5] addresses T1, Hexokinase-4 (Homo sapiens) + Glucokinase regulatory protein (Homo sapiens). Briefly: qHTS assay for inhibitors of recombinant human GCK-GKRP interaction: ADP-Glo assay (AID 743206).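 Also: plate controls were DMSO plus enzyme for no effect and no enzyme for full effect.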 In a few lines:
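GST-GCK and FLAG-GKRP (15 nM each in the dispensed mix, with 2 uM S6P) react with 0.4 mM ATP and 5 mM glucose (final) in Hepes pH 7.6 for 60 min at room temperature. ADP is measured by ADP-Glo luminescence.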

Assay [6] has the same target. Briefly: qHTS assay for inhibitors of recombinant human GCK-GKRP interaction: HTRF assay (AID 743207).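 Also: 0% = DMSO with GCK present and -100% = DMSO wells lacking GCK.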 In a few lines: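 After 60 min equilibration at room temperature with anti-FLAG XL665 and anti-GST antibodies, FRET ratio (665/615 nm, excitation 320 nm) was read. Proteins: GST-GCK and FLAG-GKRP, each 5 nM, plus 2 uM S6P, pH 7.1 buffer; GCK-free wells define minimum signal.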

Assay [7] is described as follows: qHTS Assay for Identifying Gametocytocidal Compounds (AID 743244). Also: potency is read from the fitted curve at half-maximal effect.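 As to max response: % is scaled to controls: 0 for no effect and ±100 for the full control effect; actives lower the fluorescent signal which means gametocytes are killed.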 The following applies: P. falciparum 3D7 stage III-V gametocytes, alamarBlue, 72 h; max response: stronger effect = lower value. In outline: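 Compounds are pinned into medium, gametocytes (stage III–V, 3D7, 20,000 cells/well) added, and plates held 72 h at 37 °C in 5% CO2. AlamarBlue follows for 24 h before fluorescence reading.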

A short description of assay [8]: qHTS for Activators of Parkin Expression: LOPAC Validation Assay (NLuc Reporter) (AID 720572;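 also: 0% = DMSO and 100% = positive control compound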). In outline:
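Neuronal line stably carrying a FLuc/NLuc coincidence reporter under the Parkin promoter, seeded 24 h, then dosed in 7-point series for 24 h at 37 C. NLuc luminescence read after FLuc; normalized to DMSO and positive control (100%).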

The nature of assay [9]: qHTS profiling for inhibitors of Plasmodium falciparum (3D7) proliferation (AID 743322).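 Also: infected erythrocytes exposed to compound for 72 h before lysis; 100% = DMSO vehicle wells and 0% = 0.29 µM artemisinin.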 The following applies: P. falciparum 3D7 proliferation; at 28.7 µM (top of the series). In a few lines:
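Erythrocytes infected with P. falciparum (0.3% parasitemia, 2.5% hematocrit) incubated with compounds 72 h at 37 C, 5% CO2. Lysis with saponin/Triton buffer containing SYBR Green I, overnight at room temperature in the dark; DNA fluorescence (485/535 nm) normalised to 0.29 uM artemisinin and DMSO.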

Assay [10] in a line: qHTS profiling for inhibitors of Plasmodium falciparum (DD2) proliferation (AID 743323; call rule not given here). The following applies: lower = more inhibition; at 28.7 µM (top of the series). In a few lines:
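Parasite proliferation measured via DNA-dye fluorescence, as uninfected erythrocytes lack DNA. Cultures at 0.3% parasitemia and 2.5% hematocrit incubated 72 h with compound; signal scaled between vehicle and 0.29 uM artemisinin wells.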

Assay [11] is described as follows: qHTS profiling for inhibitors of Plasmodium falciparum (HB3) proliferation (AID 743324).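 Also: 100% = DMSO vehicle wells and 0% = artemisinin-treated control wells.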 The following applies: Plasmodium falciparum HB3 blood-stage proliferation; at 28.7 µM (top of the series). In a few lines: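 P. falciparum HB3 grown in erythrocytes (0.3% parasitemia, 2.5% hematocrit final) with compound for 72 h at 37 C, 5% CO2. Parasite DNA detected by SYBR Green after saponin/triton lysis overnight; normalized to 0.29 uM artemisinin and DMSO.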

Take `COc1ccc2c(c1)c(CC(=O)O)c(C)n2C(=O)c1ccccc1`: the Potency entry in [1], in assay [3], in assay [4], in assay [5] and in assay [6] was “inactive” in each case. Besides, the compound was called inactive in assay [2]. The max response in [7] was 11.3% (inactive).

For the compound `CCCCCCCCCCCCCCC[C@H](O)[C@H](N)CO`, the Potency result in [1], in [3], in assay [4], in [5] and in [6] was “inactive” each time. In assay [2], the result was inactive.

`COC(=O)[C@H](NC(=O)c1cc(-c2ccccc2)nc2ccccc12)c1ccccc1`: the Potency result in [1], in [3], in assay [4], in assay [5] and in assay [6] was “inactive” throughout. Further, the outcome in assay [2] was inactive. The max response in assay [7] was 9.97% (inactive).

On to `CCCCCCCCCCCCCCCCCCOC[C@H](COP(=O)([O-])OCC[N+](C)(C)C)OC`, for which the Potency entry in assay [1], in assay [3], in assay [4], in [5] and in [6] was “inactive” each time. Moreover, the outcome in assay [2] was inactive. For the same compound, the max response in [7] is 10.4% (inactive).

`Cc1cccc(C(=O)NCN2CCN(c3ccccc3C#N)CC2)c1`: the Potency entry in assay [1], in assay [8], in [3], in assay [4], in assay [5] and in assay [6] was “inactive” throughout. For the same compound, the max response in assay [7] is 20.6% (inactive).

Turning to `NC(=O)c1cc[n+](CC2=C(C(=O)O)N3C(=O)[C@@H](NC(=O)[C@@H](c4ccccc4)S(=O)(=O)[O-])[C@H]3SC2)cc1`, the Potency result in assay [1], in [8], in assay [3], in [4], in assay [5] and in assay [6] was “inactive” each time. Also, in assay [7], the max response was 7.28% (inactive).

Consider `CNCCNS(=O)(=O)c1cccc2cnccc12`, for which the Potency entry in assay [1], in assay [8], in assay [3], in assay [4], in assay [5] and in assay [6] was “inactive” in each case. In addition, the max response in assay [7] is 18.9% (inactive).

For `C[C@H](NC(=O)/C(C#N)=C/c1ccc(O)c(O)c1)c1ccccc1`, the Potency entry in assay [1], in assay [3], in [4], in assay [5] and in assay [6] was “inactive” in each case. For the same compound, the max response in [7] is -11% (inactive).

Consider `NC(N)=N[C@@H](CCC(=O)O)C(=O)O`, for which the Potency entry in assay [1], in assay [8], in [3], in assay [4] and in assay [5] was “inactive” in each case.

As for `CC(=O)/C(C)=N/O`, the Potency result in assay [1], in assay [8], in assay [3], in assay [4], in assay [5] and in assay [6] was “inactive” each time.

For `Nc1ccc(N2C(=O)c3ccccc3C2=O)c(Cl)c1`, the Potency entry in [1], in [3], in assay [4], in assay [5] and in [6] was “inactive” throughout.

`CC(/C=C/c1cccc(Oc2ccc(F)cc2)c1)N(O)C(N)=O` (stereo not drawn): the Potency entry in [1], in [3], in [4], in [5] and in assay [6] was “inactive” in each case. For the same compound, the max response in [7] was 13.8% (inactive).

As to `Cc1cccc(C)c1OCC(N)C(C)C` (stereo not drawn), the Potency result in [1], in [8], in assay [3], in [4], in [5] and in assay [6] was “inactive” each time. Besides, in assay [7], the Potency is 23.5 µM (active). In addition, the remaining parasite growth % (stronger effect = lower value) in [9] was -0.502%. Besides, in assay [10], the activity, percent of control was -0.0581%. In assay [11], the remaining proliferation (% of control), lower = more inhibition was -0.0097%.

As for `O=C(O)C1CN(CCCP(=O)(O)O)CCN1` (stereo not drawn), the Potency entry in assay [1], in [8], in assay [3], in assay [4], in assay [5] and in assay [6] was “inactive” throughout. Also, the max response in assay [7] is -7.29% (inactive).
